Source: PubChem BioAssay AID1233 (SRMLSC, 2008)
Potency and affinity values are given separately.

target: HMG-CoA reductase [Enterococcus faecalis] (UniProt Q9FD70); test: inhibitors of E. faecalis class II HMGR, confirmation, biochemical, Enterococcus faecalis (AID 1233);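 note: 0% = full reaction carrier wells and 100% = background wells lacking mevalonate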; conditions: purified E. faecalis HMGR, NADPH absorbance 340 nm kinetics; series mostly up to 100 µM; inhibition: at the top concentration

inhibition, inactive:
CCN1CCCC1CNCC(O)COc1ccc(C(C)(C)C)cc1C (stereo not drawn) 0.13%
O=C(c1ccco1)N1CCCN(Cc2cn[nH]c2-c2ccc(-c3ccccc3)cc2)CC1 0.24%
ON/C=N/C(=S)Nc1ncc(C(F)(F)F)cc1Cl -7.37%
O=[N+]([O-])c1ccc(C(=Nc2cccc3ccccc23)N2CCOCC2)cc1 -4.3%
COC(=O)c1cc(NC(=O)CSc2nnc(N)s2)ccc1Cl -0.91%
COc1ccc(Nc2ccc(S(=O)(=O)N3CCCCC3)cc2[N+](=O)[O-])cc1 7.35%
Cn1c(CSc2nc3ccccc3s2)nc2ccccc21 -3.96%
CCC(=O)N/N=C(\C)CC(=O)Nc1ccccc1-c1ccccc1 1.25%
COc1cc(SC)ccc1C(=O)NCc1ccc(C)cc1 2.66%
COc1ccc(-c2csc(N(CC3CCCO3)C(=O)c3ccco3)n2)cc1 (stereo not drawn) 3.37%
CCN(CC)c1ccc(-c2n[nH]c(=S)n2-c2ccccc2C)cc1 -8.49%
CC(=O)Nc1ccc(Cc2nc3ccccc3[nH]2)cc1 -3.93%
CC(C)N(C(=O)Cn1cnc2cc([N+](=O)[O-])ccc2c1=O)C(C)C -1.92%
C[C@H]1[C@H](C)CC[C@]2(C(=O)O)CC[C@]3(C)C(=CC[C@@H]4[C@@]5(C)C[C@@H](O)[C@H](O)C(C)(C)[C@@H]5CC[C@]43C)[C@H]12 -8.57%
COn1c(SCc2ccc(C)cc2C)nc2ccccc2c1=O 0.13%
COc1cc2c(cc1OC)C(C(=O)Nc1ccc3c(c1)OCCO3)C(c1cccnc1)N(C)C2=O (stereo not drawn) -2.25%
Cc1cccc(C(=O)NC2CCN(C(=O)Nc3ccccc3C)CC2)c1 -0.56%
Clc1ccc2c(c1)C(c1cccs1)=NNC(c1cccnc1)=N2 -2.29%
